This note sets out measurements from PubChem BioAssay (Tox21).

Activity calls are given as the source filed them. The call rests on the fitted dose curve; in most records, active means well fitted activation curve with a large enough effect in the repeat runs; inconclusive means weak or mixed curves; inactive means flat fitted curve, though single readings scatter.

A short description of this assay: Caspase-3/7 induction in CHO-K1 cells by small molecules, qHTS assay (AID 1346980). Further: nearly all actives have a fitted effect of over 15% in size. The settings on record: CHO-K1 caspase-3/7 induction, Caspase-Glo luminescence, 17 h; series mostly up to 92.4 µM. An excerpt:
National Center for Advancing Translational Sciences [NCATS]
NIH Chemical Genomics Center [NCGC]
U.S. Environmental Protection Agency [EPA]
National Institutes of Environmental Health Sciences [NIEHS]
National Toxicology Program [NTP]
Apoptosis is a process of programmed cell death and plays a central role in the development of multicellular organisms. It is a highly regulated process and induces cell death by activating caspases, which are the members of cysteine aspartic acid-specific protease (caspase) family. Caspases involved in apoptosis are classified by their mechanism of action as initiator caspases (caspase-2, -8, -9 and -10) and executioner caspases (caspase-3, -6, and -7). Inhibition of apoptosis results in number of cancers, autoimmune diseases, inflammatory diseases and viral infection. To identify small molecule compounds that induce apoptosis, a homogeneous, luminescent Caspase-Glo 3/7 assay was used. Wild type CHO-K1 cells were used to screen Tox21 libraries for identifying caspase-3/7 activity inducers.
CHO-K1 cells were dispensed at 1,500 per well in 5uL of culture medium into white solid bottom 1536-well plates (Corning Life Sciences, Corning, NY) using a Multidrop Combi (Thermo Scientific, Waltham, MA) dispenser. The assay plates were incubated at 37 C and 5% CO2 for 5hr, and then 23nL of compounds dissolved in DMSO and positive control were transferred using a Pintool station (Wako, San Diego, CA). The assay plates were incubated at 37C and 5% CO2 for 17hr. For caspase-3/7 activity read, 4uL of Caspase-Glo 3/7 reagent (Promega Corporation, Madison, WI) was added to each well of the assay plates using Flying Reagent Dispenser (FRD, Aurora Discovery, San Diego, CA) and incubated the assay plates at room temperature for 30min. The luminescence signal was quantified using a ViewLux plate reader (Perkin Elmer, Shelton, CT).
As to `O=C(c1ccccc1)c1ccccc1`, the outcome was inactive.

As for `Cc1cc(=O)[nH]c(=S)[nH]1`, the compound was classed as inactive.

As for `CC(O)C(=O)O` (stereo not given), the call was inactive.

Consider `Nc1ccn([C@H]2CC[C@@H](CO)O2)c(=O)n1`, for which the call was inactive.

In the case of `CCCCOC(=O)CC(CC(=O)OCCCC)(OC(C)=O)C(=O)OCCCC`, the compound was classed as inactive.

With `Nc1ccc(S(=O)(=O)Nc2nccs2)cc1`, the outcome was inactive.

On to `O=c1cc[nH]c(=S)[nH]1`, for which the outcome was inactive.

For `CC(C)(Oc1ccc(C2CC2(Cl)Cl)cc1)C(=O)O` (stereo not given), the outcome was inactive.

On to `NC(=O)c1ccccc1O`, for which the compound was called inactive.

Consider `C1N2CN3CN1CN(C2)C3`, for which the compound was classed as inactive.

Consider `O=S(=O)(O)NC1CCCCC1`, for which the compound was classed as inactive.

For the compound `NC(=O)c1cnccn1`, the call was inactive.

Consider `O=C(O)CCCCCCCC(=O)O`, for which the call was inactive.

In the case of `Cc1ccc(O)cc1`, the outcome was inactive.

Regarding `Nc1ccc(C(=O)O)cc1`, the compound was called inactive.

As to `CC(=O)Nc1nnc(S(N)(=O)=O)s1`, the outcome was inactive.

Take `CC(O)CO` (stereo not given): the result was inactive.

With `O=S(=O)(O)c1ccc2cc(O)ccc2c1`, the call was inactive.

Consider `CC(=O)NS(=O)(=O)c1ccc(N)cc1`, for which the compound was classed as inactive.

As to `CC1(C)[C@@H]2CC[C@@]1(C)C(=O)C2`, the compound was called inactive.

For `Cn1c(=O)c2[nH]cnc2n(C)c1=O`, the result was inactive.

As to `O=C(O)CCC(=O)O`, the compound was called inactive.

For the compound `Cc1ccc(S(=O)(=O)NC(=O)NN2CCCCCC2)cc1`, the compound was called inactive.

On to `Cc1cn([C@H]2C[C@H](N=[N+]=[N-])[C@@H](CO)O2)c(=O)[nH]c1=O`, for which the result was inactive.

For the compound `Cc1ccccc1C(OCCN(C)C)c1ccccc1` (stereo not given), the result was inactive.

Consider `O=C(O)C(=O)O`, for which the compound was called inactive.

Regarding `O=C1CN(/N=C/c2ccc([N+](=O)[O-])o2)C(=O)N1`, the call was inactive.

For the compound `O=C(C1CCCCC1)N1CC(=O)N2CCc3ccccc3C2C1` (stereo not given), the call was inactive.

As for `OCCc1ccccc1`, the compound was classed as inactive.

With `O=C1NC(=O)c2ccccc21`, the compound was classed as inactive.

In the case of `Nc1ccc(O)c(C(=O)O)c1`, the call was inactive.

For `CCCC(O)C(CC)CO` (stereo not given), the result was inactive.

As to `O=C(O)/C=C\C(=O)O`, the result was inactive.

With `CCC1(c2ccccc2)C(=O)NCNC1=O`, the compound was called inactive.

Take `CCCNC(=O)NS(=O)(=O)c1ccc(Cl)cc1`: the compound was classed as inactive.

With `c1ccc2[nH]ccc2c1`, the call was inactive.

Turning to `N=C(N)c1ccc(OCCCCCOc2ccc(C(=N)N)cc2)cc1`, the result was inactive.

`NC(=O)NC1NC(=O)NC1=O` (stereo not given): the call was inactive.

For the compound `CNC[C@H](O)c1cccc(O)c1`, the call was inactive.

On to `CCCN(CCC)S(=O)(=O)c1ccc(C(=O)O)cc1`, for which the compound was called inactive.
